Laboratory results reported in the supplement of paper PMC11001985.
Values without a mark were called inactive.

Compound: C#CCNC(=O)CCSSCCC(=O)NCCc1ccc(C=O)c(C=O)c1
Test: lysine labeling ratio R10:1 (500 µM / 50 µM probe), SILAC-ABPP in living cells; higher = lower intrinsic lysine reactivity toward the probe, active = 2 or less
Settings: HeLa; probe concentrations 500 vs 50 µM
Summary of the method: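 With forward and reverse label swaps, light and heavy SILAC HeLa cells, alive and in PBS at room temperature, were exposed to either 500 µM or 50 µM of an alkyne-tagged lysine probe bearing a disulfide link. After mixing, lysates were clicked to biotin-azide, cut with trypsin, pulled down on neutravidin, freed with DTT, alkylated and analysed on a TIMS-TOF Pro by LC-MS/MS. The per-lysine value R is the median over forward and reverse replicates of the filtered median high-probe/low-probe MS1 peptide ratio. It is capped at 20.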

Sequence of UniProt P05106 (P05106 whole entry): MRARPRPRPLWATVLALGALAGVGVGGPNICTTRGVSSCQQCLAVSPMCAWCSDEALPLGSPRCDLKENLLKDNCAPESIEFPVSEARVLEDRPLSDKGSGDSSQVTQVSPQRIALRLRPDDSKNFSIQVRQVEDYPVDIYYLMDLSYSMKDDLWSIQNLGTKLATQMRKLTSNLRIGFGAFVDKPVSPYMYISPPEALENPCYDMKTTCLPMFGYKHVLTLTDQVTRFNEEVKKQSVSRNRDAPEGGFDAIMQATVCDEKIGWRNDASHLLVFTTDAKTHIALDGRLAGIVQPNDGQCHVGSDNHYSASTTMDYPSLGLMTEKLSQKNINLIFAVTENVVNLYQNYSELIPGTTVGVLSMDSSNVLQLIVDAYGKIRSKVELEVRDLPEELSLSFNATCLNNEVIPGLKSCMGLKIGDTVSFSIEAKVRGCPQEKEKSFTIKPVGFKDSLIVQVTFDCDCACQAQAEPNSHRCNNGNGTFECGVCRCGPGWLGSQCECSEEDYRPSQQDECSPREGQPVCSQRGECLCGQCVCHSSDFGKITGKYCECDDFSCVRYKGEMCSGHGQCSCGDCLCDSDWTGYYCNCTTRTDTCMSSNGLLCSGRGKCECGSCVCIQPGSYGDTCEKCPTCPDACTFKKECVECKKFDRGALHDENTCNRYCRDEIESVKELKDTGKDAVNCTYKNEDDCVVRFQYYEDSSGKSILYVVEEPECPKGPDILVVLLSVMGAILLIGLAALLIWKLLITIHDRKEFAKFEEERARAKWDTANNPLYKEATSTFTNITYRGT
Sequence of UniProt O00469 (O00469 whole entry): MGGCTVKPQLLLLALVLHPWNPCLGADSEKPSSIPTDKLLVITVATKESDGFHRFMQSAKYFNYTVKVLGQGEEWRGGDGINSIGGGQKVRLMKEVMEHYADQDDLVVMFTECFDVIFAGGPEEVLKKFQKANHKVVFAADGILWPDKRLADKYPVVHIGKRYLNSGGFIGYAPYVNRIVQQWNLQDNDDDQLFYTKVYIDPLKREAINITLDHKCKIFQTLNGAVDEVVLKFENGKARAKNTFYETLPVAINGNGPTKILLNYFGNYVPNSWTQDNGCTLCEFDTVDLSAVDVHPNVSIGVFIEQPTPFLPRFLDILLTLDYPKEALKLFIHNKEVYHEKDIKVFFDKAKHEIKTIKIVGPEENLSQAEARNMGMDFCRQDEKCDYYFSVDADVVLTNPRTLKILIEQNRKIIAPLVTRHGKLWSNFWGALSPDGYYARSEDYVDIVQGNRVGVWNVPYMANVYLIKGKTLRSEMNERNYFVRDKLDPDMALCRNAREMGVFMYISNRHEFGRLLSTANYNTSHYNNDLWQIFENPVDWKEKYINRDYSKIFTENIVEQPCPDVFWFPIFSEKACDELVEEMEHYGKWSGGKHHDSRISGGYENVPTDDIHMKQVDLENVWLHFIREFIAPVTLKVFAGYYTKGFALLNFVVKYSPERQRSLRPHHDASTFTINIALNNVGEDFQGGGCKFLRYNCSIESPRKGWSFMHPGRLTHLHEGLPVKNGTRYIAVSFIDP
Sequence of UniProt Q12891 (Q12891 whole entry): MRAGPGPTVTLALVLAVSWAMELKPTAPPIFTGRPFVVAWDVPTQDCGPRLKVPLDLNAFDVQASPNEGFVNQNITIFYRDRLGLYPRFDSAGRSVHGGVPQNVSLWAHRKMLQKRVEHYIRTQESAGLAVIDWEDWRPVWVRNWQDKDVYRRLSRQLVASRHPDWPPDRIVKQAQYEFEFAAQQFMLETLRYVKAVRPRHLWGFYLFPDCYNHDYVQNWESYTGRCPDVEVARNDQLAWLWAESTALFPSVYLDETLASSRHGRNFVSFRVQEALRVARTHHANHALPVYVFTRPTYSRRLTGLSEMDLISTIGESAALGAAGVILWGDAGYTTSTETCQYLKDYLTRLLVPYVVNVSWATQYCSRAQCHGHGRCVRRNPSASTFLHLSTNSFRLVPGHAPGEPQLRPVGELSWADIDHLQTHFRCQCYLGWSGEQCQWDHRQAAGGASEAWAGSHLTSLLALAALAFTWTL
Sequence of UniProt P29401 (P29401 whole entry): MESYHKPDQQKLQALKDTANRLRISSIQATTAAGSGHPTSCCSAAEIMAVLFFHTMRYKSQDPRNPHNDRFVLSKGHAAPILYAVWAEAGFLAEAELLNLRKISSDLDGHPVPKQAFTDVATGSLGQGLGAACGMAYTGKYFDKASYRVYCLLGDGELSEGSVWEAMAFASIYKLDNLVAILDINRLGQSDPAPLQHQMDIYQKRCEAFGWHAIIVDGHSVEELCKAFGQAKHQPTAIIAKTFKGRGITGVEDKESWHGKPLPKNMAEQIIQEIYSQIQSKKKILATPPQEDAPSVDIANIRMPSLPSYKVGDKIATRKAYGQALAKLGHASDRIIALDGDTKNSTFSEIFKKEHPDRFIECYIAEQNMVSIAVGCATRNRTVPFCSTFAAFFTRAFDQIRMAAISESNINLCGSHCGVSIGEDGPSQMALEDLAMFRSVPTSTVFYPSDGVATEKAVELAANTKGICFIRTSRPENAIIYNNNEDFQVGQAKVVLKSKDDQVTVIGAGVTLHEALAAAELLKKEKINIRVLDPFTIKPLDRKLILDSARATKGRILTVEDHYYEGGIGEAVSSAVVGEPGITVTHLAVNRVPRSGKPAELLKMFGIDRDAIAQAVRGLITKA
Sequence of UniProt P38646 (P38646 whole entry): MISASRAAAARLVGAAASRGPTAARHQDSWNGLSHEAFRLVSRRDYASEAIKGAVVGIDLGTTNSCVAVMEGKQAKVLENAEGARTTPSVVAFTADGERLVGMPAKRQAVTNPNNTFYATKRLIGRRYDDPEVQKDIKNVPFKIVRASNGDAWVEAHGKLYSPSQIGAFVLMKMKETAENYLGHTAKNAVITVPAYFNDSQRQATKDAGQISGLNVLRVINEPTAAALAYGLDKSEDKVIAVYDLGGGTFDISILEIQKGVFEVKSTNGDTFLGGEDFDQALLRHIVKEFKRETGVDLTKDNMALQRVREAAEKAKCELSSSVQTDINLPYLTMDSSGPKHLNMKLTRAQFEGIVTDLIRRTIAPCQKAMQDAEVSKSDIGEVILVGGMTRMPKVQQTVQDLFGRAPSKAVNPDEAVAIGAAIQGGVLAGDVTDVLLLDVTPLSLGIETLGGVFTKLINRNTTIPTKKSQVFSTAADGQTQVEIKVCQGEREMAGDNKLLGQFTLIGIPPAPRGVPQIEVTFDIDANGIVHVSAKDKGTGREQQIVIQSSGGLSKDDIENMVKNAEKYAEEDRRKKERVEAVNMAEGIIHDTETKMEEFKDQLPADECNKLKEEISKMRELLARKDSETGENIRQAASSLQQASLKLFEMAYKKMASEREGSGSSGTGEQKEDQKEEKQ
Sequence of UniProt Q8WUM4 (Q8WUM4 whole entry): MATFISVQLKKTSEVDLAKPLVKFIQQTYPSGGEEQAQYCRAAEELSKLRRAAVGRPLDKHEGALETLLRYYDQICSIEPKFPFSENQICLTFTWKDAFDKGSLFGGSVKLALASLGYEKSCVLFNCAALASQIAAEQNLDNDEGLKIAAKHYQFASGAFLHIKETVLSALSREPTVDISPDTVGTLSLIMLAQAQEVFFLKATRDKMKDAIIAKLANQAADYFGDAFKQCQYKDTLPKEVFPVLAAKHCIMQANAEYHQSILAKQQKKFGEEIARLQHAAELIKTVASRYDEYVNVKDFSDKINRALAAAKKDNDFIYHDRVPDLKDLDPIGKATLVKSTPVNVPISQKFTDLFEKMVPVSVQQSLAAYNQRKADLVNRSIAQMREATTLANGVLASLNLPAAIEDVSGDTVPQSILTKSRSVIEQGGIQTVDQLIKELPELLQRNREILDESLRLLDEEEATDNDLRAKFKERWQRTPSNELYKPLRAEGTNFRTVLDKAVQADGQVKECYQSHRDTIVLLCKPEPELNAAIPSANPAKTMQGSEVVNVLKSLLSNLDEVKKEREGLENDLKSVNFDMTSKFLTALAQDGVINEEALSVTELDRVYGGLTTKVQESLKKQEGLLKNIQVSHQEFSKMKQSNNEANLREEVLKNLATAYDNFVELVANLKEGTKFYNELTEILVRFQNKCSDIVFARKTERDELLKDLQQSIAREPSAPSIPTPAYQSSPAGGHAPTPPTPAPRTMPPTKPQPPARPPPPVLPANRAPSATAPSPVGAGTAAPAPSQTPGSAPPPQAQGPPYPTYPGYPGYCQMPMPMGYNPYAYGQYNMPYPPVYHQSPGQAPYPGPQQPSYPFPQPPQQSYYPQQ
Sequence of UniProt P30101 (P30101 whole entry): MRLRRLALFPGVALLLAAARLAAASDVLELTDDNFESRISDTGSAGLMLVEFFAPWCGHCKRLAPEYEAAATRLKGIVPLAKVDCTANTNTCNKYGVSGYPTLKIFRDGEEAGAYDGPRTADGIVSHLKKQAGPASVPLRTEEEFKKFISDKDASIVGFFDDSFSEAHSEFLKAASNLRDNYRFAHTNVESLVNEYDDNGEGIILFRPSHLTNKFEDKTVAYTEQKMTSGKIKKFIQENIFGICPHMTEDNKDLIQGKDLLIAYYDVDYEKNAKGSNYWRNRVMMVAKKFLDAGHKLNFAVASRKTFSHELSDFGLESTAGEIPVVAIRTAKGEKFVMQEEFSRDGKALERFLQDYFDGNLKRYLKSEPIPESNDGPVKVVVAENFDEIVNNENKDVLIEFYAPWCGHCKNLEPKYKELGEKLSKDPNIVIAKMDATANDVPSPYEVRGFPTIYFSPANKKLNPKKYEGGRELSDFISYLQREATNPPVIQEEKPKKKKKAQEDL

Q: For “HSPA8 (lysine site: K257) (UniProt P11142)”, which “lysine labeling ratio R10:1” value is on record?
A: 3.1

Q: Which “lysine labeling ratio R10:1” value does the source give for “SLC39A6 (lysine site: K164) (UniProt Q13433)” here?
A: 7.08

Q: For “ANKH (lysine site: K127) (UniProt Q9HCJ1)”, which “lysine labeling ratio R10:1” value is on record?
A: 0.684 (active)

Q: For “PLOD2 (lysine site: K89) (UniProt O00469)”, which “lysine labeling ratio R10:1” value is on record?
A: 1.37 (active)

Q: Which “lysine labeling ratio R10:1” value does the source give for “DDX3X (lysine site: K491) (UniProt O00571)” here?
A: 2.59

Q: With “IMPDH2 (lysine site: K422) (UniProt P12268)” as the target, how does the “lysine labeling ratio R10:1” value read?
A: 1.55 (active)

Q: With “TM9SF2 (lysine site: K495) (UniProt Q99805)” as the target, how does the “lysine labeling ratio R10:1” value read?
A: 4.38

Q: For UniProt P55072 (lysine site: K148), which “lysine labeling ratio R10:1” value is on record?
A: 5.57

Q: Which “lysine labeling ratio R10:1” value does the source give for UniProt Q9UKX5 (lysine site: K150) here?
A: 2.51

Q: For UniProt Q12891 (lysine site: K148), which “lysine labeling ratio R10:1” value is on record?
A: 1.46 (active)

Q: How did the “lysine labeling ratio R10:1” value turn out when UniProt P16144 (lysine site: K510) was run?
A: 2.83

Q: With “TKT (lysine site: K538) (UniProt P29401)” as the target, how does the “lysine labeling ratio R10:1” value read?
A: 1.86 (active)

Q: How did the “lysine labeling ratio R10:1” value turn out when UniProt P62826 (lysine site: K99) was run?
A: 2.78

Q: With “PDCD6IP (lysine site: K48) (UniProt Q8WUM4)” as the target, how does the “lysine labeling ratio R10:1” value read?
A: 2.93

Q: How did the “lysine labeling ratio R10:1” value turn out when UniProt P05106 (lysine site: K98) was run?
A: 1.59 (active)

Q: Which “lysine labeling ratio R10:1” value does the source give for “PDIA3 (lysine site: K274) (UniProt P30101)” here?
A: 3.59

Q: “MYH9 (lysine site: K1754) (UniProt P35579)” was tested. Which “lysine labeling ratio R10:1” value did it give?
A: 3.66

Q: With “IGSF3 (lysine site: K642) (UniProt O75054)” as the target, how does the “lysine labeling ratio R10:1” value read?
A: 1.12 (active)

Q: “SEMA3C (lysine site: K158) (UniProt Q99985)” was tested. Which “lysine labeling ratio R10:1” value did it give?
A: 5.63

Q: How did the “lysine labeling ratio R10:1” value turn out when “RCC2 (lysine site: K124) (UniProt Q9P258)” was run?
A: 1.8 (active)

Q: How did the “lysine labeling ratio R10:1” value turn out when UniProt Q9NYQ7 (lysine site: K2131) was run?
A: 1.56 (active)

Q: For “DYNC1H1 (lysine site: K2239) (UniProt Q14204)”, which “lysine labeling ratio R10:1” value is on record?
A: 6.84

Q: Which “lysine labeling ratio R10:1” value does the source give for “HSPA9 (lysine site: K143) (UniProt P38646)” here?
A: 2.54
